# Hit rate of the full screen: of about 68,000 compounds, about 2,700 (4%) showed an effect of 50% or more. What follows is part of a selection rich in strong results, with near analogues and random picks from the rest.
# Test system: Plasmodium berghei
# Experiment: Screen against P. berghei liver stage (PbLuc), transformed with Luciferase, at 2uM
# Assay type: functional, HepG2
# Conditions: tested at 2 uM
row,Compound,INHIBITION [%]
1,c1ccn2cc(CN3CCCC(c4ccn[nH]4)C3)nc2c1 (stereo not given),13.4
2,CN(Cc1ccco1)Cc1cncc2c1CCN(S(C)(=O)=O)C2,51.94
3,CCc1nc(C2CCCN2C(=O)CCc2nc(C3CC3)no2)no1 (stereo not given),-25.46
4,Nc1nc(CN2CCCCC2Cn2cncn2)nc2ccccc12 (stereo not given),-42.37
5,Cc1cccc(CN2C[C@@H]3CN(C(=O)NC(C)C)C[C@@H]3C2=O)n1,35.34
6,Cc1cc(N2CCC3(CCC(=O)N(CCO)C3)CC2)nc(N(C)C)n1,19.59
7,O=C(c1c[nH]cn1)N1CCCn2c(nnc2Cn2cccc2)C1,26.44
8,Cc1cccc(-n2nnnc2C(C)(C)Nc2ccccc2C)c1,-20.72
9,Cn1c(-c2ccccc2Cl)nc2cc(C(=O)NCC3(C)COC3)cnc21,21.24
10,CC1c2ncc(CNC(=O)C3CC3)n2CCN1CC1CCC1 (stereo not given),35.07
11,NC(=O)c1cc(-c2cccc(C(=O)O)c2)cs1,67.28
12,O=C(C1CC1)N1CCN(C(=O)C2CC(=O)N(c3ccccc3Br)C2)CC1 (stereo not given),10.42
13,O=C(CN1CCCC1CC(=O)c1ccccc1)NCc1ccccn1 (stereo not given),-47.19
14,CN(C)Cc1cnc2n1CCN(C(=O)Cc1ccc(F)cc1)CC2,8.41
15,COc1cc(N2CC[C@@H](O)[C@@H]2Cc2ccccc2)ncn1,-30.57
16,OC1(Cn2ccc3ncccc32)CCN(Cc2cc(F)cc(F)c2)CC1,31.56
17,CN1CCN(C(=O)NC2CCCC2)Cc2cccnc21,11.87
18,Cc1cc(C(=O)N(C)C)nc(C2(C)CCCN2c2ccccc2)n1 (stereo not given),9.9
19,CNC(=O)[C@@H](c1ccccc1OC)N1CCC[C@H]1C(=O)NC(C)(C)C,-1.63
20,Cc1cccc(CN2CC[C@H]3[C@H]2CCN3Cc2cnn(C)c2)n1,46.68
21,O=c1cc(N2CCNCC2)cnn1Cc1noc(C2CCCC2)n1,41.84
22,C[S+]([O-])CCNC(=O)N1CCSC2(CCCCC2)C1 (stereo not given),-66.38

row,Compound,INHIBITION [%]
1,Cc1cccc(CN2C[C@@H]3CC[C@H]2CN(Cc2[nH]cnc2C)C3)n1,25.68
2,COc1ccc(CCCN2C(=O)O[C@@H]3CN(C4CCOCC4)C[C@@H]32)cc1,51.81
3,CC(NC(=O)COc1ccccc1I)C1CC1 (stereo not given),-3.87
4,CCCC(C)NC(=O)c1ccc(-c2ccco2)[nH]c1=O (stereo not given),-1.87
5,CCS(=O)(=O)N1CCN(C)c2ncccc2C1,4.07
6,Cc1nccc(CNC(=O)N2CCN(Cc3ccccc3)C[C@H]2C)n1,58.93
7,CN(CCO)CC1COCCN1C(=O)C1CCCCC1 (stereo not given),-23.4
8,CCn1c(=NC(=O)CSCC(=O)Nc2nccs2)sc2ccccc21,-35.96
9,NS(=O)(=O)N1CCc2ccc(NC(=O)Cc3ccccc3F)cc21,60.14
10,CNc1nc(C2CCCN(C(=O)C(C)(C)OC)C2)nc2c1CN(C)CC2 (stereo not given),-11.02
11,O=S1(=O)c2cccnc2OC(COc2ccccc2)CN1CC1CC1 (stereo not given),22.01
12,Cn1cnc(S(=O)(=O)NCC2(O)CCc3ccccc32)c1 (stereo not given),30.34
13,CC(NC(=O)c1sccc1C1CC1)c1ccc2c(c1)CC(=O)N2 (stereo not given),51.14
14,CCC(C)S(=O)(=O)N1CCc2nc(C3CCNCC3)ncc2C1 (stereo not given),-0.83
15,CN(C)C(=O)CN1CCCCC1c1nc(N)ncc1-c1ccccc1 (stereo not given),-19.81
16,COC(=O)[C@H](CCSC)NC(=O)Cc1c(C)nn(-c2ccccc2)c1C,4.89
17,COCCN1CCC2(CC1)CN(C(=O)c1cccs1)CCO2,57.31
18,Cc1nc(CNC(=O)NC2CCCN(c3ncccn3)C2)cs1 (stereo not given),30.96
19,CCc1c(C(=O)N2CCOC(C)(C)C2)cnn1-c1ccccn1,61.63
20,CN(Cc1ccco1)C[C@H]1OC[C@@H]2CCN(Cc3ccccn3)C[C@@H]21,-1.63
21,Cc1cc(CN2CCC(N(C)Cc3noc(C4CC4)n3)C2)no1 (stereo not given),-17.31
22,CN1CCCN(C(=O)c2cnc(Cc3c(Cl)cccc3Cl)nc2O)CC1,-116.99

row,Compound,INHIBITION [%]
1,O=C(O)c1ccc(CC2CCN(Cc3ccc(-c4cc[nH]n4)o3)C2)cc1 (stereo not given),16.93
2,CCn1ncc(CN2CCc3nc(-c4cccnc4)nc(O)c3C2)c1C,21.14
3,CN(Cc1cc2n(n1)CCCN(C(=O)N1CCCC1)C2)Cc1nccs1,-10.4
4,CC1CCN(S(=O)(=O)N2CCC(Oc3cnccn3)CC2)CC1,52.82
5,Cc1cccc(CCC(=O)Nc2ccnn2C2CCS(=O)(=O)C2)c1 (stereo not given),62.13
6,CC(C)c1ccc(CN2CCC3(CCCN(c4nncs4)C3)C2)cc1 (stereo not given),5.52
7,COc1ccc(-c2ccc(C(=O)NCCCC(N)=O)c(F)c2)c(F)c1,53.81
8,CC(O)CN(C)S(=O)(=O)c1ccc(C#N)cc1F (stereo not given),34.18
9,O=C(C1CNCCO1)N1CCC(c2cc(N3CCCC3)ncn2)CC1 (stereo not given),37.15
10,CC(C)Nc1nc2c(s1)C(=O)CN(CC1CC1)C2,-17.3
11,Cc1ccc(-c2nc(CN3CCN(C(=O)C4CC4)CC3)cs2)o1,-21.93
12,COc1ccc(F)cc1C(=O)N1CCC2(CCC(=O)N(C(C)C)C2)CC1,23.76
13,O=C(NCCc1nnc2n1CCC2)N1CCC2(CCCCC2)C1,-9.03
14,COc1ccc(CC(C)(O)CNC(=O)NCc2cccs2)cc1 (stereo not given),45.62
15,c1ncc(-c2ccc(C3CNCCO3)nc2)cn1 (stereo not given),27.3
16,CC(C)NCC1(O)CCCN(CCC2CCCCC2)C1=O (stereo not given),25.35
17,Cc1cnn(CCNCC(O)COc2ccc(Cl)cc2Cl)c1 (stereo not given),23.94
18,CC(Cn1cccn1)NCC(=O)NCCc1cccs1 (stereo not given),66.99
19,CCc1noc(CN(CC(=O)N2CCCCC2)c2ccc(C)cc2)n1,38.67
20,Cn1cc(CN2CCOC(c3cccc(-c4cccc(F)c4)n3)C2)cn1 (stereo not given),53.16
21,Cc1nn(C)cc1CN1CCC(c2ncc(Cl)cc2S(C)(=O)=O)CC1,20.51
